Source: the supplement of paper PMC10338343
± gives the standard deviation.

Test system: EfPiwi piRISC loaded with piRNA #1 (26 nt)
Experiment: pre-steady-state target cleavage rate (min^-1); auxiliary factor: 500 nM Ephydatia muelleri Gtsf1; guide: piRNA #1 5'p-UGAGGUAGUAGGUUGUAUAGUAUCCA; MIWI and MILI are mouse PIWI proteins and EfPiwi is from a freshwater sponge; tags in brackets are library labels; higher = faster piRNA-guided slicing of the target
Outline: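 The method was Cleave-'n-Seq, in which uncleaved targets from a transcribed, DNA-blocked target RNA library were sequenced after exposure to active affinity-purified piRISC carrying one synthetic guide, with or without GTSF1 partner protein. Reactions contained 0.1 nM library, 1 nM piRISC and, where present, 500 nM GTSF1 in HEPES–potassium acetate buffer at 33 °C for 0–8 or 0–960 min. Reads were normalised to depth and to weakly complementary targets, three trials were pooled, and k3 was capped at 0.0001 min^-1. The pre-steady-state cleavage rate came from a burst-and-steady-state fit.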

Sequence | pre-steady-state target cleavage rate
GGAGACGAUACUAUACAACCAACUAGCUCA | 0.00457 ± 0.0027
GGAGACGAUACUAUACAACCUUCUACGUCA | 0.00448 ± 0.0019
GGAGAGGAUACUACACAACCUACUACCUCA | 0.00871 ± 0.004
GGAGACGAUACUAUACAACCUUCUAGCUCA | 0.00455 ± 0.0027
GGAGACGAUACUAUACAACCUACUUGGUCA | 0.00312 ± 0.0021
GGAGUGGAUACUAUACAACCUACUUCCUGA | 0.00267 ± 0.0023
GGAGAGGAUACUAUACGACCUACUACCUCA | 0.117 ± 0.05
GGAGACCAUACUAUACAACCUAGUAGCUCA | 0.00225 ± 0.0017
GGAGAUGAUACUAUACAACCUACUACCUCA | 0.193 ± 0.068
GGAGACCAUACUAUACAACCACUACCUCA | 0.00558 ± 0.0034
GGAGACCAUACUAUACAACCUACUACUUCA | 0.00607 ± 0.0024
GGAGAGGAUACUAUACAACCUACUACCGUCA | 0.00833 ± 0.0032
GGAGAGGAUACUAUACAACCUAGUUCCUCA | 0.00396 ± 0.0022
GGAGACCUUACUAUACAACCUUCUACCUGA | 0.00341 ± 0.0028
GGAGACCAAACUAUACAACCUACUACCUCA | 0.0177 ± 0.0063
GGAGACCAUACUAUACAACCUGACUACCUCA | 0.00545 ± 0.0032
GGAGACCAUACUAUACAAGCUACUACGUCA | 0.00359 ± 0.0023
GGAGACGAUACUAUACAACCUACUACCACA | 0.00487 ± 0.0013
GGAGACGAAACUAUACAACCAACUACCUCA | 0.0068 ± 0.0036
GGAGACCAUACUAUACAACCUACAACCUGA | 0.00439 ± 0.0042
GGAGUGGAUACUAUACAACCUUGUACCUCA | 0.00568 ± 0.0024
GGAGUGGUUACUAUACAACCUACUACGUCA | 0.00307 ± 0.0016
GGAGACCUAUGAUAUCAACCUACAUGCUCA | < 0.0001
GGAGUGGAUACUAUUCAACCUUCUACCUCA | 0.00433 ± 0.0025
